These results are taken from PubChem BioAssay.

A short description of assay [1]: small molecules captured by biotinylated probe aFSTL3 – biochemical, small-molecule microarray, fluorescence 635/667, stem cell growth factor project, primary screen (AID 1064).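 Note: measures binding of the biotinylated anti-FSTL3 antibody to printed compounds.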 The settings on record: higher = more signal.
The nature of assay [2]: binders from COS7 lysate, DM2A8 probe, primary screen, torsin A project, cell lysate, small-molecule microarray, fluorescence 635/667 (AID 1065). The settings on record: higher = more signal, COS7 lysate expressing mutant human TOR1A.
Assay [3] can be described thus: small molecules captured by biotinylated probe aFGF2 – biochemical, small-molecule microarray, fluorescence 635/667, stem cell growth factor project, primary screen (AID 1067).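 Note: measures binding of biotinylated aFGF2 protein to printed compounds on slides; z-score merges feature fluorescence and signal-to-noise across triplicate slides.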 The settings on record: higher = more signal.
Assay [4] can be described thus: small molecules captured by biotinylated probe aFGF10 – biochemical, small-molecule microarray, fluorescence 635/667, stem cell growth factor project, primary screen (AID 1071).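 Note: score merges 667 nm spot intensity and signal to noise from triplicate slides.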 The settings on record: higher = more signal.
Assay [5] has as its target Neurogenic locus notch homolog protein 2 (Homo sapiens) (UniProt Q04721). Briefly: small molecules binding Notch2 protein – biochemical, small-molecule microarray, 635 nm fluorescence, stem cell growth factors, primary screen (AID 1073). As to conditions: higher = more signal.
Assay [6] has as its target Pro-neuregulin-1, membrane-bound isoform (Homo sapiens) (UniProt Q02297). Briefly: small molecules binding neuregulin-1 protein – biochemical, small-molecule microarray, fluorescence 635/667, psychiatric disease protein project, primary screen (AID 1075).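 Note: score combines 667 nm spot fluorescence with signal to noise.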 As to conditions: NRG1 binding, 635 nm fluorescence, higher = more signal.
Assay [7] concerns Neuregulin-1 EGF-like domain. As to the kind of experiment: small molecules binding NRG1 EGF domain – biochemical, small-molecule microarray, 635 nm fluorescence, primary screen (AID 1081).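 Note: binding of the protein to compounds printed on small-molecule microarray slides.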 The settings on record: higher = more signal.
Assay [8] in a line: FRG1 expression reporter modulators in myotubes – cell-based, C2C12 myotubes, firefly/Renilla luciferase, luminescence, FRG1 inhibition for FSHD, primary screen (AID 1084). The settings on record: FRG1 promoter luciferase, higher = more signal, called active from +8 up or from −8 down.
Assay [9] in a line: small molecules captured by biotinylated probe aFST – biochemical, small-molecule microarray, fluorescence 635/667, stem cell growth factor project, primary screen (AID 1086).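 Note: score merges 667 nm fluorescence with signal-to-noise of each printed compound spot.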 As to conditions: higher = more signal.
A short description of assay [10]: binders of probe aHhip on microarray, primary screen, stem cell growth factor project, biochemical, small-molecule microarray, fluorescence 635/667 (AID 1087).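 Note: score merges spot fluorescence at 667nm with spot signal to noise ratio.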 The settings on record: higher = more signal.
Assay [11] deals with PRMT1 (protein arginine N-methyltransferase 1). As to the kind of experiment: small molecules binding arginine methyltransferase PRMT1 – biochemical, small-molecule microarray, 635 nm fluorescence, primary screen (AID 1088).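 Note: binding of Prmt1 protein to compounds spotted on small-molecule microarray slides.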 As to conditions: higher = more signal.
The nature of assay [12]: growth effects on S. cerevisiae YJM789 – YJM789 clinical isolate, OD600, 24 h, basal, primary screen (AID 1089).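 Note: growth of clinical yeast isolate S. cerevisiae YJM 789 seeded 1000 cells per well; test concentration not given here.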 As to conditions: higher = more signal, called active from +8 up or from −8 down.
Assay [13] can be described thus: S. pombe growth modifiers, basal conditions – strain 972, OD600, 24 h, no modulator, primary screen (AID 1090).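 Note: basal condition with compound alone and no growth modifier present; test concentration not given here.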 As to conditions: S. pombe 972 growth, higher = more signal, called active from +8 up or from −8 down.
Assay [14] can be described thus: budding yeast growth modifiers under rapamycin – strain BY4716, OD600, 96 h, primary screen (AID 1091). Note: test concentration not given here. The settings on record: S. cerevisiae BY4716 + rapamycin, higher = more signal, called active from +8 up or from −8 down.
Assay [15] addresses Torsin-1A-interacting protein 2 (Homo sapiens) (UniProt Q8NFQ8). As to the kind of experiment: small molecules binding lysate-expressed LULL1 – cell lysate, human LULL1 lysate, 635/667 nm fluorescence, primary screen (AID 1092).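 Note: probe is lysate of COS7 cells overexpressing human LULL1; score merges per-feature 667 nm fluorescence with signal-to-noise.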 As to conditions: small-molecule microarray, hLULL1 lysate binding, 635 nm fluorescence; higher = more signal.
Assay [16] in a line: optical density change of DRC41 E. coli – strain DRC41, OD650, 24 h, E. coli filamentation project, primary screen (AID 1093).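 Note: MC1000 strain lacking acrAB efflux and sulA so SOS filamentation is blocked; test concentration not given here.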 As to conditions: E. coli DRC41 growth, higher = more signal, called active from +8 up or from −8 down.
A short description of assay [17]: probe aLefty2 binding to arrayed compounds – biochemical, biotinylated probe, 635/667 nm fluorescence, primary screen (AID 1094).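 Note: score merges spot fluorescence near 667 nm with spot signal-to-noise ratio.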 The settings on record: small-molecule microarray, higher = more signal.
The subject of assay [18] is Noggin (protein binding on small-molecule microarray). As to the kind of experiment: small molecules binding Noggin protein – biochemical, 635/667 nm fluorescence, primary screen (AID 1095).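 Note: score merges 667 nm feature fluorescence with signal to noise over triplicate slides.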 As to conditions: 635 nm fluorescence, higher = more signal.
Assay [19] addresses Neurogenic locus notch homolog protein 3 (Homo sapiens) (UniProt Q9UM47). Briefly: small molecules binding NOTCH3 protein – biochemical, 635/667 nm fluorescence, primary screen (AID 1096). As to conditions: small-molecule microarray, 635 nm fluorescence, higher = more signal.
Assay [20] is described as follows: probe aEGFR binding to arrayed compounds – biochemical, biotinylated probe, 635/667 nm fluorescence, primary screen (AID 1097).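 Note: probe is a biotinylated anti-EGFR antibody binding compounds printed on slides; score combines fluorescence near 667 nm and signal to noise of each spot.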 The settings on record: small-molecule microarray, higher = more signal.

The structures appear in SMILES notation. Active and inactive are the calls of the source.

Pro-neuregulin-1, membrane-bound isoform (Homo sapiens), sequence (Q02297 whole entry, looked up, the tested form may be a part, canonical isoform): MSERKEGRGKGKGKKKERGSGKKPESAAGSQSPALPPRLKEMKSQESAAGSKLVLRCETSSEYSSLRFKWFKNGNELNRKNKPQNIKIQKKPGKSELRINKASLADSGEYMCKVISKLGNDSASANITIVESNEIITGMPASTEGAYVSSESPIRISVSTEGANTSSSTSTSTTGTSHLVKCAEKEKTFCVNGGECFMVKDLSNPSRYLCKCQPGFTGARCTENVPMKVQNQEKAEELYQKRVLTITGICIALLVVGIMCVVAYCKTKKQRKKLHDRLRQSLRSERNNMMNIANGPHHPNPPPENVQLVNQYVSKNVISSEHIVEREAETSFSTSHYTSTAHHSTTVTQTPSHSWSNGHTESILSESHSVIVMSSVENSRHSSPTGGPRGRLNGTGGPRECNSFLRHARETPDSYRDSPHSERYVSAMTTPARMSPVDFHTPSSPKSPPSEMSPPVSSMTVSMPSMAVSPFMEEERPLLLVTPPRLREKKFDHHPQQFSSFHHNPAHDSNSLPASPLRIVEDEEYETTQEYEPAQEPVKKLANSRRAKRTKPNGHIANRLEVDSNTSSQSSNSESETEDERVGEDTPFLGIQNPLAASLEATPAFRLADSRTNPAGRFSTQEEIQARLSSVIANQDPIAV
Neurogenic locus notch homolog protein 3 (Homo sapiens), sequence (Q9UM47 whole entry, looked up): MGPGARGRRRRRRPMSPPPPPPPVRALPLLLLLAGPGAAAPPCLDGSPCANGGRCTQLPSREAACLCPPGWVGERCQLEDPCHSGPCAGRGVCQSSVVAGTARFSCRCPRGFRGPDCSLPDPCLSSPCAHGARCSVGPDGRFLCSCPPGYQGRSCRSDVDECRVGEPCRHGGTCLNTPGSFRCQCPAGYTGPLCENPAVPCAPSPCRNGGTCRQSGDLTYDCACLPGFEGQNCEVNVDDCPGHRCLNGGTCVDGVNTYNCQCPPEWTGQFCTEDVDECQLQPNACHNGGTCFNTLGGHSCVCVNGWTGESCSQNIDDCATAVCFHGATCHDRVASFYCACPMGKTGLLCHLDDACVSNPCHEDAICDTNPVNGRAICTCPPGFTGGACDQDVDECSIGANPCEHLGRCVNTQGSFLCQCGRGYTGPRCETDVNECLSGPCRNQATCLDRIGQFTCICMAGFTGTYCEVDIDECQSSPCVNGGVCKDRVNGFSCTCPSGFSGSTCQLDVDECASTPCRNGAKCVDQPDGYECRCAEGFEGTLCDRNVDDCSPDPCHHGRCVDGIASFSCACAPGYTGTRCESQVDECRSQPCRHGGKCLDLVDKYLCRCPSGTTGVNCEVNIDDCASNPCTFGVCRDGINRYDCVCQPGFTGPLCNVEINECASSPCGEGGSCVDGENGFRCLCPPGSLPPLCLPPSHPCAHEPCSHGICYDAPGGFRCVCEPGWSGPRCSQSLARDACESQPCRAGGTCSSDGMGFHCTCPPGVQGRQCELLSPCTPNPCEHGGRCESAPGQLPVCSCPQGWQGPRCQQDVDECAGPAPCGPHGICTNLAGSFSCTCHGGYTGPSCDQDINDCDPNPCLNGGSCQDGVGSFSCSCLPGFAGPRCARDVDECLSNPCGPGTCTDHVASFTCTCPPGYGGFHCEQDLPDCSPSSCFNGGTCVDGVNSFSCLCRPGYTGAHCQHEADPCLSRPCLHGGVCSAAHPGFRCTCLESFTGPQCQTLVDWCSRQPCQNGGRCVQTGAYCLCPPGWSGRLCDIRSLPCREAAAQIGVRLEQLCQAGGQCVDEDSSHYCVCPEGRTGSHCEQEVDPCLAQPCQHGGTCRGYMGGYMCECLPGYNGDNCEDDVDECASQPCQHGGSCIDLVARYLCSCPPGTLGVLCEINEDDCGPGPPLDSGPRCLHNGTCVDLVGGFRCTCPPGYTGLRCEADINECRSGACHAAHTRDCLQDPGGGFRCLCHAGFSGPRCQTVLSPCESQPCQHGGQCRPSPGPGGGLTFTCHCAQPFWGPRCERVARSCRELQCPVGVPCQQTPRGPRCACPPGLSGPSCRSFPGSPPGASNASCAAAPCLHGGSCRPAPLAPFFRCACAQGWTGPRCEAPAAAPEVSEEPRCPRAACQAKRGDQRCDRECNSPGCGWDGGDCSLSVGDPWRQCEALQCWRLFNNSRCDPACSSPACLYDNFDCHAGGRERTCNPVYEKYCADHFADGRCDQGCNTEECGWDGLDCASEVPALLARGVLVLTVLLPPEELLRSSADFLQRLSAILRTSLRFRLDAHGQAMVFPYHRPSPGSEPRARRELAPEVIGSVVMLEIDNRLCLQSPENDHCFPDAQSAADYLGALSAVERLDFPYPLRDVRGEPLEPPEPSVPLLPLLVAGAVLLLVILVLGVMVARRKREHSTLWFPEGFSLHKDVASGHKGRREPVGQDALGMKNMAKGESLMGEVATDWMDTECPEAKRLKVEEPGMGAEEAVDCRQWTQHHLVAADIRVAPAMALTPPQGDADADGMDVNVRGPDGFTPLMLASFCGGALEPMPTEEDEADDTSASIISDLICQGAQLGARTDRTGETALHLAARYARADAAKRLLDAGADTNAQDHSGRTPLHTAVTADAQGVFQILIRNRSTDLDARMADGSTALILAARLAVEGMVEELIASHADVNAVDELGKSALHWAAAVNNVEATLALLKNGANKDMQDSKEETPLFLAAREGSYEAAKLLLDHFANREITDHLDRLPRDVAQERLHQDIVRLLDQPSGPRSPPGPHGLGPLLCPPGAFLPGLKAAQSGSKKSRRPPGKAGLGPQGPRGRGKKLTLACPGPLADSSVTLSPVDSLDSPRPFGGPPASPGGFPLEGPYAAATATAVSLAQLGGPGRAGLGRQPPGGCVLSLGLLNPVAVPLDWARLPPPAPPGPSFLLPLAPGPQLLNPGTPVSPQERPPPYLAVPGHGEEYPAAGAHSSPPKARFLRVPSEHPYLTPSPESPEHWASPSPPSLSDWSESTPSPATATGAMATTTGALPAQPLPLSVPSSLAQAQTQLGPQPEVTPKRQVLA
Torsin-1A-interacting protein 2 (Homo sapiens), sequence (Q8NFQ8 whole entry, looked up): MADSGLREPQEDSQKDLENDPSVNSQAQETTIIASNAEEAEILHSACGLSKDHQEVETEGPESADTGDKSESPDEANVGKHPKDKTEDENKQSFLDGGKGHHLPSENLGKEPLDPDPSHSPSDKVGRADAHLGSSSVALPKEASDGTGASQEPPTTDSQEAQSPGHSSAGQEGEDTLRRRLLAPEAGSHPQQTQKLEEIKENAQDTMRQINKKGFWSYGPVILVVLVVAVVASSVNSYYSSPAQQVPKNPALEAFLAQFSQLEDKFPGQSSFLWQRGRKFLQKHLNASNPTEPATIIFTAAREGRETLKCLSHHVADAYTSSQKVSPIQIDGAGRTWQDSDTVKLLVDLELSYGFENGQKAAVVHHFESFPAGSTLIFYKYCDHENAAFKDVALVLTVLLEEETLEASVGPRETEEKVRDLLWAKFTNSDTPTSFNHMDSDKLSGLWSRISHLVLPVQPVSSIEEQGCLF

Take `CCOC(=O)NN=C1C[C@@H](O)[C@@H](O)[C@@H]2[C@@H]3C(=O)N([C@@H](C)c4ccccc4)C(=O)[C@@H]3CC[C@@H]12`: the composite z-score in assay [1] was -0.291; in [2], 2.08; in assay [3], -0.0934; in assay [4], 0.393; in [5] it was 0.601; in assay [6], -0.133. In addition, the composite z-score in [7] was 0.11; in assay [9], 0.517; in [10], -0.0994; in assay [11] it was 1.46; in [15], -0.0284; in assay [17] it was -0.113. In addition, the composite z-score came to 0.797 in [18], 0.954 in [19] and 0.143 in [20]. The z-score is 0.696 (inactive) in [8]; -0.707 (inactive) in assay [12]; 0.159 (inactive) in [13]; -0.231 (inactive) in assay [14]; 0.667 (inactive) in assay [16].
Consider `CCOC(=O)C1=NO[C@]2(C=C(Br)C3(OCCCO3)[C@H]3O[C@H]32)C1`, for which the composite z-score was 0.0733 in [1]; 2.19 in assay [2]; -0.116 in [3]; -0.229 in assay [4]; -0.212 in assay [5]; -0.722 in assay [6]. The composite z-score in assay [7] is -0.208; in assay [9], -0.132; in assay [10], -0.0726; in assay [11], -0.365; in assay [15], 0.141; in assay [17], -0.244. For the same molecule, the composite z-score in [18] was -0.519; in [19], -0.862; in [20], 0.0214. The z-score in assay [8] is 0.293 (inactive); in assay [12] it was -0.658 (inactive); in [13], -1.06 (inactive); in assay [14], -0.155 (inactive); in assay [16], 0.874 (inactive).
As to `COC(=O)C=CCCc1coc(C=CCNC(=O)OC)n1`, the composite z-score was -0.0195 in assay [1]; 0.924 in [2]; 0.202 in assay [3]; 0.833 in assay [4]; 0.485 in assay [5]; -0.0679 in assay [6]. The composite z-score in assay [7] was 0.492; in assay [9], 1.04; in assay [10], 0.851; in assay [11], 1.45; in assay [15], 0.254; in [17], 0.17. The composite z-score in [18] amounted to 1.37; in assay [19] it was 1.08; in [20] it was 0.161. In addition, the z-score in assay [8] was 0.721 (inactive); in [12] it was 0.339 (inactive); in assay [13], 0.255 (inactive); in [14], 0.196 (inactive); in assay [16] it was -1.42 (inactive).
`CC(CCN1CCCCc2nc(C)c(C)cc21)=NO[C@@H](C)c1cn([C@H](CO)Cc2ccccc2)nn1`: the composite z-score in assay [1] is 1.22; in [2] it was 1.06; in assay [3], -0.177; in assay [4], 0.171; in assay [5], 0.174; in assay [6] it was 0.605. In addition, the composite z-score is 0.695 in assay [7]; 0.163 in [9]; 0.347 in assay [10]; 1.03 in [11]; 1.16 in [15]; -0.0383 in assay [17]. Moreover, the composite z-score in [18] was 0.377; in assay [19] it was 0.474; in [20], 0.0317. Also, the z-score in assay [8] was 1.19 (inactive); in [12] it was 0.725 (inactive); in assay [13] it was -0.0001 (inactive); in [14] it was 0.17 (inactive); in assay [16] it was 0.457 (inactive).
For `COC(=O)[C@H](C)NC(=O)CCC1CC(OC(=O)NCCc2ccc(F)cc2)CC2(CCCC(COC(=O)NCc3cccc(C(F)(F)F)c3)O2)O1` (stereo not given in full), the composite z-score in assay [1] was -0.632; in assay [2], 0.041; in assay [3] it was -0.0265; in assay [4] it was 0.624; in assay [5] it was 1.36; in assay [6] it was 0.0829. Also, the composite z-score in [7] is 0.729; in assay [9] it was 0.829; in assay [10] it was -0.0645; in [11], 0.292; in assay [15], 1.79; in assay [17], -0.0668. In addition, the values for the composite z-score in [18], in assay [19] and in [20] were 1.01, 0.581 and -0.0647, respectively. In addition, the z-score is 0.286 (inactive) in [8]; -0.207 (inactive) in [12]; 1.18 (inactive) in assay [13]; 0.52 (inactive) in assay [14]; 0.723 (inactive) in [16].
